In the library only some 7.3% were active in any assay of this set; here they are far more common.
Tau fluor counter – Counterscreen qHTS for Inhibitors of Tau Fibril Formation, Fluorescence Polarization; 0.93% of 280,000 active; AID 1463, 2008; Potency, µM (top dose mostly 57.7 µM); tau K18 P301L Alexa594 fluorescence, heparin fibrillization; further: nearly all actives have a fitted effect of over 55% in size
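Human K18 P301L tau (15 uM unlabeled plus 0.24 uM Alexa 594-labeled, final) in 100 mM sodium acetate pH 7 was mixed with compound and 20 uM heparin and incubated 6 hr at 37 C.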
RORgamma inh – qHTS for inhibitors of ROR gamma transcriptional activity; Nuclear receptor ROR-gamma (Mus musculus), P51450; 5.4% of 310,000 active; Potency, µM (doses to about 53.6 µM), hits mostly inhibitors; Drosophila S2 Gal4-RORgamma UAS-luciferase reporter, 20 h; further: nearly all actives have a fitted effect of over 60% in size
Target sequence (P51450 whole entry, looked up, the tested form may be a part): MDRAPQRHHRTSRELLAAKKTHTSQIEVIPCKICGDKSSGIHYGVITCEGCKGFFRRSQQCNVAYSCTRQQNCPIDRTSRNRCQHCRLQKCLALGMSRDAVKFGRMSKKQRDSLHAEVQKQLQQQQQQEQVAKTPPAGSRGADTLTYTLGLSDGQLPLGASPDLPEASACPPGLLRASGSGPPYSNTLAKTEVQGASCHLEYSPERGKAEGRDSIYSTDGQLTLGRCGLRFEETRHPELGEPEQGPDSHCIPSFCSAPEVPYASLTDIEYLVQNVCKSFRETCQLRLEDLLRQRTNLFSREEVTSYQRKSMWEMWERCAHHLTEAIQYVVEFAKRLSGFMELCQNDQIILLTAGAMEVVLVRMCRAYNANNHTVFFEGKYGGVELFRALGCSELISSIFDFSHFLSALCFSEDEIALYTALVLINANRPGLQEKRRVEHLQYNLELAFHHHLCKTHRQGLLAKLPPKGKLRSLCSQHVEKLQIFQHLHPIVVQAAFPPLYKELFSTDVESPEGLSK
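In this cell-based reporter format, copper sulfate (700 uM final) drives Gal4–ROR gamma fusion expression from a metallothionein promoter in Drosophila Schneider cells; compounds preincubated 1 hr, reporter read after 20 hr at ambient temperature.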
Tau fibril ThT – qHTS for Inhibitors of Tau Fibril Formation, Thioflavin T Binding. 2.1% of 270,000 active. Microtubule-associated protein tau (Homo sapiens), P10636. Potency, µM (top dose mostly 57.4 µM), most hits filed as inhibitors. recombinant tau K18 P301L, heparin-induced fibrillization, ThT fluorescence. AID 1460, 2008; further: nearly all actives have a fitted effect of over 55% in size
Target sequence (P10636 561-689 P618L limits assumed): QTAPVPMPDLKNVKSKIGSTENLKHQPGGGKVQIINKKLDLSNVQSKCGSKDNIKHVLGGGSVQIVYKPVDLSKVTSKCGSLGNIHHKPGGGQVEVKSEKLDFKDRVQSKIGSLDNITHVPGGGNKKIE
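Fibril formation assay: tau K18 P301L at 15 uM with trace Alexa 594 label, heparin inducer 20 uM, pH 7 sodium acetate buffer, 37 C for 6 hr; endpoint ThT signal.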
Tau FP inhib – qHTS for Inhibitors of Tau Fibril Formation, Fluorescence Polarization; Microtubule-associated protein tau (Homo sapiens), P10636; K18 P301L tau heparin fibrillization, Alexa594 FP, 6 h; Potency, µM (titrated, usually from 57.7 µM), actives largely listed as inhibitors; 0.39% of 280,000 active; AID 1468, 2008; further: nearly all actives have a fitted effect of over 55% in size
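Human tau K18 […] P301L fragment, 15 uM unlabeled plus 0.24 uM Alexa 594-labeled tau (final), with compound and 20 uM heparin in 100 mM sodium acetate pH 7; 6 hr at 37 C, then Alexa 594 FP read.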
Gal4-VP16 FLuc – VP16 counterscreen qHTS for inhibitors of ROR gamma transcriptional activity; 3.5% of 310,000 active; Drosophila S2 Gal4-VP16 UAS-luciferase, luminescence, 20 h; AID 2546, 2010; Potency, µM (titrated, usually from 53.6 µM), most hits filed as inhibitors;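 further: Gal4-VP16 expression switched on by copper sulfate through the metallothionein promoter; nearly all actives have a fitted effect of over 50% in size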
A number is an active result; – = inactive; ? = inconclusive; · = no result shown; ! = not confirmed by another sample; [ ] = another dose, or the depositor's remark. The call rests on the fitted dose curve; in most records, active means well fitted curve in the direction sought with a large enough effect; inconclusive means small, poorly fitted or top-dose-only effect, or another doubt; inactive means no such curve, though single readings can be large; an effect the other way counts as inactive or inconclusive.

SMILES | Tau fluor counter | RORgamma inh | Tau fibril ThT | Tau FP inhib | Gal4-VP16 FLuc
COc1ccc(S(=O)(=O)N(CC(=O)Nc2cccnc2)c2ccc(C)cc2)cc1OC | – | · | – | – | ·
CN1/C(=C\C=C2/SC(=S)N(CC(=O)O)C2=O)C(C)(C)c2ccccc21 | ? | – | 3.98µM | – | –[10 µM]
CC(OC(=O)c1ccc(C(C)(C)C)cc1)C(=O)NC1CCCCC1C (configuration not stated) | · | – | · | · | 14µM
O=C(CN1C(=O)COc2ccc(S(=O)(=O)Nc3ccccc3)cc21)Nc1cccc(Cl)c1 | ? | · | – | ? | ·
COc1ccc(CN(C)C(=S)Nc2ccc(Cl)cc2)cc1 | – | 10µM | – | – | ?
C/C(=N\Nc1cccc2cccnc12)c1ccc[nH]1 | ? | 3.5µM | 4.5µM | – | –
Cc1cc(C)c2nc3s/c(=C/c4ccccc4)c(=O)n3c2c1 | – | – | 28µM | ? | –
Cc1ccc(C(=O)CSc2nc(C(C)C)nc3ccccc23)cc1 | – | ? | ? | – | –
O=C(Nc1nccs1)c1cc(-c2ccccc2)nc2ccccc12 | ? | 11µM | – | ? | ?
COc1ccc(-n2ncc3c(N4CCC(C)CC4)ncnc32)cc1 | · | 8.9µM | · | · | ?
CN(C)S(=O)(=O)c1ccc(C(=O)Nc2nnc(-c3ccco3)o2)cc1 | – | 1µM | – | – | 3.2µM
Cc1cccc(NC(=O)c2cc3c(=O)n(Cc4cccnc4)ccc3nc2C)c1 | – | · | – | – | ·
COCCN1C(=O)/C(=C/c2cc3c(cc2Br)OCO3)NC1=S | ? | 11µM | ? | – | ?
CCOC(=O)c1cnc2ccc(OC)cc2c1Nc1ccc(OCc2ccccc2Cl)cc1 | – | · | ? | – | ·
Cn1cc(-c2nnnn2-c2cccc(C(F)(F)F)c2)c(C(F)(F)F)n1 | – | 10µM | – | – | –[0.365 µM]
Nc1nc(N)c(-c2ccccc2)s1 | · | – | · | · | –
CCOc1ccc(N/C=C/C(=O)c2ccc(C)cc2)c([N+](=O)[O-])c1 | – | 2µM | 1.12µM | – | ?
COc1ccc(N(C(=O)CCl)C(C(=O)NC2CCCCC2)c2cccnc2)cc1 (configuration not stated) | – | ? | – | ? | –
C[C@@H]1C(c2cccc(Cl)c2)=NN(c2ccc(Br)cc2)[C@H]1C(=O)N1CCOC1=O | 14µM[quencher] | – | ? | – | –
Cc1cc(C)nc(NN=C(c2ccccc2)c2ccccc2)n1 | – | 7.9µM | – | – | ?
Cc1c(-c2ccc(Br)cc2)nc2ccccn12 | – | 10µM | ? | – | ?
COc1cc2c(cc1OC)C(c1cc(Br)c(OC)c(OC)c1)CC(=O)N2 (configuration not stated) | · | – | · | · | –
Cc1ccccc1S(=O)(=O)Oc1cccc2c(O)cccc12 | · | 7.08µM | · | · | ?
Cc1cc2c(cc1S(=O)(=O)CCC(=O)N1CC(C)CC(C)C1)OCC(=O)N2 (configuration not stated) | · | – | · | · | –
CC(C)(C)c1ccc(/C=N/NC(=O)C2CCCC2)cc1 | · | – | · | · | –
SMILES | Tau fluor counter | RORgamma inh | Tau fibril ThT | Tau FP inhib | Gal4-VP16 FLuc
CC(=O)Nc1ccccc1-c1nc2ccccc2n(C(C)C(=O)Nc2cc(Cl)ccc2C)c1=O (configuration not stated) | – | · | – | – | ·
Cc1ccc(-n2c(N)cc(=O)nc2SCC(=O)NC2CCCCC2)cc1C | · | – | · | · | –
O=C(c1ccc(NC(=O)C(c2ccccc2)c2ccccc2)cc1)c1ccc(C(=O)O)c(C(=O)O)c1 | · | – | · | · | –
Cc1cc(C)cc(Nc2ncc3c(n2)CCCC3=O)c1 | – | 11µM | – | – | 11µM
CCNc1ncc2nc(CCc3ccccc3)c(=O)n(C[C@H]3CCCO3)c2n1 | · | – | · | · | –
N/C(=N\OC(=O)c1ccc(Cl)cc1Cl)c1ccccc1 | – | 5.01µM | ? | – | ?
O=C(Nc1ccccn1)c1ccc2ccccc2c1O | · | ? | · | · | 12.6µM
Cc1cc(-c2n[nH]c(=S)n2-c2ccccc2)nn1C | – | – | – | – | –
CC(C)OC(=O)c1ccc(NC(=S)NC(=O)c2cncc(Br)c2)cc1 | · | 2.2µM | · | · | 2.8µM
COC(=O)Cn1c(CN2CCN(c3ccc(F)cc3)CC2)nc2c1c(=O)n(C)c(=O)n2C | – | – | – | – | 2.82µM
Cc1cc(NC(=O)CSc2ncnc3ccccc23)no1 | – | 7.9µM | – | – | –
Cc1ccc(CCNC(=O)c2cc3cc(S(=O)(=O)N4CCCCC4)ccc3n2C)cc1 | – | · | – | – | ·
O=C(CN1c2ccccc2Sc2ccccc21)NNC(=O)Nc1ccc(Cl)c(Cl)c1 | 5µM[quencher] | – | ? | ? | –
Oc1c(Cl)cc(Cl)c2cccnc12 | – | 0.0794µM | ? | – | ?
CNc1ncnc2c1ncn2[C@@H]1O[C@H](CO)[C@H](O)[C@H]1O | – | · | – | – | ·
CCN1CCN(CCNC(=O)c2ccc3c(c2)N(Cc2ccc(F)cc2)C(=O)/C(=C/c2ccccc2)S3)CC1 | ? | 15.8µM | ? | ? | ?
O=C1C(C=Nc2ccccc2)=C(O)c2ccccc21 | – | ? | ? | – | 11.2µM
COc1ccccc1C(=O)Nc1ccc(NC(=O)c2ccco2)cn1 | · | – | · | · | –
CCOC(=O)c1sc(NC(=O)CSc2n[nH]c(-c3ccccc3)n2)c(C#N)c1C | ? | 1.3µM | ? | ? | 5.6µM
CCN(CC)C(=O)c1c(NC(=O)c2ccccc2F)sc2c1CCC(C(C)(C)C)C2 (configuration not stated) | – | · | ? | – | ·
Nc1nnc(N)c2ccccc12 | – | – | – | – | –
NC(=S)N=Nc1c(O)n(Cc2ccc(Br)cc2)c2ccccc12 | – | 0.79µM | – | – | 0.89µM
Cc1nn(CCCC(=O)NCc2ccccc2)c(=O)c2cc3sccc3n12 | – | · | – | – | ·
COc1ccc(C(=O)c2c[nH]c(C(=O)NCC3CCCO3)c2)cc1 (configuration not stated) | – | – | – | – | –
CCCN1CC(CSC)C[C@H]2c3cccc4[nH]cc(c34)C[C@H]21 (some centres not stated) | – | – | – | – | –
O=C(Cn1nnc(-c2ccccc2F)n1)Nc1ccc2c(c1)OCCO2 | · | – | · | · | –
COc1cc(/C=C(\C#N)c2nc3ccccc3s2)ccc1OCC(=O)Nc1ccccc1 | – | 0.13µM | ? | – | –
CCc1ccc2occ(CC(=O)Nc3nnc(C)s3)c2c1 | – | · | – | – | ·
Cc1cc(C(=O)c2ccc(Cl)cc2)c(NC(=O)CCl)s1 | – | 10µM | ? | – | ?
COc1ccc(C(=O)NNC2CC(=O)N(Cc3ccc(Cl)cc3)C2=O)cc1OC (configuration not stated) | – | ? | – | – | 7.08µM

Assay outcomes as filed in PubChem.
